# Measurements: PubChem BioAssay
# Values joined by “and” are separate entries in the source; they are usually repeats but may differ in a detail not shown here. Identical values can stand only once. For some assays here: Results with a measured potency or affinity are listed apart. Active and inactive are the calls of the source.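 How the source made its calls, unless noted: active means compounds whose cell count with miR-34 switched on is under 0.7 times the count with it off; inactive means the rest.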 Peptide text beside a SMILES is read from it.
# Assays:
# [1] = hESC survival regulators, cell-based (AID 493140; call rule not given here;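 further: cells exposed to compounds for four days before counting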); conditions: human embryonic stem cell survival screen; stronger effect = higher value
# [2] = liver-stage malaria parasite growth inhibition, primary screen, cell-based, HepG2, luciferase luminescence, HepG2 viability (AID 624349; in the data active means parasite load remaining mostly below about 12%, no sharp cut-off; inactive means mostly above about 10%;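 further: 100% = mean of DMSO negative control wells on the same plate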); conditions: P. berghei liver stage in HepG2, luciferase luminescence, concentration not given here; parasite load remaining: stronger effect = lower value; viability: measured here: HepG2 viability without parasites
# [3] = target: 6-phosphogluconate dehydrogenase, decarboxylating (Homo sapiens) (UniProt P52209); assay: 6PGD enzyme inhibitors, primary screen, biochemical, human, recombinant enzyme, NADPH absorbance (AID 1159550;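 active means at least 20% inhibition of 6-phosphogluconate dehydrogenase activity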); conditions: recombinant 6PGD, NADPH absorbance 341 nm; at 10 µM; stronger effect = higher value
# [4] = differential killing of epithelial or mesenchymal cells, primary screen, imaging, PC-3E GFP, TEM4-18 mCherry, co-culture (AID 1345086;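 active means compounds killing one labelled cell type while sparing the other, by normalised counts and ratio limits, not self-fluorescent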;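 on all read-outs here: cells exposed to compound for 72 h before imaging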;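 on red/green cell ratio (normalised): normalised mesenchymal count divided by normalised epithelial count so high means epithelial killing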); conditions: imaging cell counts, at 1 µM; for red/green cell ratio (normalised): actives lie on both sides, counts scaled to control wells, 1 = unselective
# [5] = sensitizers of A549 cells to miR-34 induction, primary screen, imaging, A549 dox-inducible miR-34, nuclei and caspase counts (AID 1347080); conditions: A549 miR-34 inducible, Hoechst nuclei count, 48 h
# [6] = target: Mitogen-activated protein kinase 7 (Homo sapiens) (UniProt Q13164); assay: ERK5 transactivation activators in reporter cells, primary screen, cell-based, HTS (AID 1508626;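 active means luciferase signal above three times the same-plate solvent-only control wells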;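 further: luciferase driven by Gal4-ERK5 fusion binding five Gal4 sites before minimal TATA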); conditions: HeLa Gal4-ERK5 transactivation, 18 h, at 5 µM, stronger effect = higher value
# [7] = survival rescue of mitochondrial mutant cells in low glucose, primary screen, MELAS cybrids, Rieske KO mouse fibroblasts, CellTiter-Glo (AID 1508586;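 active means mean z-score across replicates of 1.96 or higher in either the MELAS or the Rieske mutant cell line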;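 further: z relative to plate mean and SD of compound and empty wells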)
# [8] = circadian clock period modulators, cell-based, LOPAC library, luminescence reporter (AID 2774; call rule not given here;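 further: values are relative to mean of DMSO wells on each plate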); conditions: circadian reporter cells, at 7 µM, actives lie on both sides
# [9] = phospholipid biosynthesis inhibitors in animal cells, primary screen, cell-based, LOPAC library, screen 4 (AID 1347384; call rule not given here); conditions: phospholipid biosynthesis inhibition screen, at 10 µM
# [10] = viability rescue of complex I mutant cybrids, primary screen, cell-based, galactose medium, ATP luminescence (AID 1645843;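 active means z-score of at least 1.8 in each of two replicates, scored against plate mean and spread of sample wells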;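 further: positive z means more ATP and so rescue of galactose-driven cybrid death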); conditions: complex I mutant cybrid cells, 72 h, stronger effect = higher value
# [11] = target: NAD(+) hydrolase SARM1 (Homo sapiens) (UniProt Q6SZW1); assay: SARM1 TIR NADase inhibitors, cell lysate, NAD-Glo luminescence (AID 1508614;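 active means compound whose remaining NAD level is above about 45 nM, limit read from the data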); conditions: SAM-TIR HEK293T lysate NADase, at 1 µM, stronger effect = higher value
# [12] = polyglutamine-triggered caspase-3 activation inhibitors, cell-based (AID 1583); conditions: polyglutamine-induced caspase-3 activation, cell assay; stronger effect = higher value;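 tested at 10 µM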
# [13] = suppressors of polyQ aggregation in yeast, 75Q-TubU reporter (AID 1593); conditions: Yeast 75Q polyglutamine aggregation reporter
# [14] = rescue of polyQ-huntingtin neuronal dysfunction in worms, whole organism, C. elegans mechanosensory neurons, N-terminal huntingtin (AID 1599); conditions: touch response, stronger effect = higher value
# [15] = inhibitors of mitochondrial cytochrome c release, biochemical, purified mitochondria (AID 1603); conditions: stronger effect = lower value;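 further: mouse liver mitochondria challenged with calcium chloride; signal normalized to the plate average as 100%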
# [16] = inhibitors of polyQ protein aggregation (AID 1604); conditions: polyglutamine-induced protein aggregation inhibition assay; stronger effect = higher value; tested at 2.5 µM
# [17] = enhancers of glutamate uptake in motor neurons, MN-1 cell line (AID 1612); conditions: MN-1 motor neuron cells, stronger effect = higher value;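 further: tested at 1 µM final; 0% = mean of DMSO vehicle wells on each plate; positive means more glutamate uptake than control and negative means less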
# [18] = reducers of polyQ inclusions in PC12 cells, cell-based, NGF-treated PC12, GFPQ80 (AID 1614); conditions: PC12 NGF-treated GFP-polyQ80 inclusion reduction;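 further: lower means fewer inclusions and 0 means no inclusions at all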
# [19] = suppressors of polyglutamine aggregation in yeast, 75Q-TubH (AID 1616); conditions: S. cerevisiae 75Q-TubH polyglutamine aggregation suppression; stronger effect = higher value
# [20] = measured here: epithelial PC-3E GFP cell survival
# [21] = measured here: mesenchymal TEM4-18 mCherry cell survival
# [22] = stronger effect = lower value, cell number ratio, induced over uninduced
# [23] = measured here: relative caspase fold change +Dox/-Dox
# [24] = measured here: total cells with miR-34 induction, stronger effect = lower value
# [25] = measured here: total cells without miR-34 induction
# [26] = MELAS cybrid survival, CellTiter-Glo 48 h, stronger effect = higher value
# [27] = Rieske KO mouse fibroblast survival, CellTiter-Glo 72 h
# 6-phosphogluconate dehydrogenase, decarboxylating (Homo sapiens), sequence (P52209 whole entry, looked up): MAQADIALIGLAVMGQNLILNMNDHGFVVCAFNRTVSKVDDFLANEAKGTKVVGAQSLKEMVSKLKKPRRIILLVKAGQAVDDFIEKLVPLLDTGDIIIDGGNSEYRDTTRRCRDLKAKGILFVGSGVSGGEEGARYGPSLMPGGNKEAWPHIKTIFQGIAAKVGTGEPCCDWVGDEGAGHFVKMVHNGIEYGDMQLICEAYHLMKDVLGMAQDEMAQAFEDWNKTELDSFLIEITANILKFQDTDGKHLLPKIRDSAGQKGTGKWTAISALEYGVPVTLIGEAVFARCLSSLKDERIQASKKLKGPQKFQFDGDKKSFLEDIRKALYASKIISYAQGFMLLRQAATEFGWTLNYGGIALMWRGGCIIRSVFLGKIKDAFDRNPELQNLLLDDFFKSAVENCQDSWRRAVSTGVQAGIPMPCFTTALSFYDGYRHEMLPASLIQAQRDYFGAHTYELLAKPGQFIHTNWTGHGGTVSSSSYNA
# Mitogen-activated protein kinase 7 (Homo sapiens), sequence (Q13164 whole entry, looked up, the tested form may be a part): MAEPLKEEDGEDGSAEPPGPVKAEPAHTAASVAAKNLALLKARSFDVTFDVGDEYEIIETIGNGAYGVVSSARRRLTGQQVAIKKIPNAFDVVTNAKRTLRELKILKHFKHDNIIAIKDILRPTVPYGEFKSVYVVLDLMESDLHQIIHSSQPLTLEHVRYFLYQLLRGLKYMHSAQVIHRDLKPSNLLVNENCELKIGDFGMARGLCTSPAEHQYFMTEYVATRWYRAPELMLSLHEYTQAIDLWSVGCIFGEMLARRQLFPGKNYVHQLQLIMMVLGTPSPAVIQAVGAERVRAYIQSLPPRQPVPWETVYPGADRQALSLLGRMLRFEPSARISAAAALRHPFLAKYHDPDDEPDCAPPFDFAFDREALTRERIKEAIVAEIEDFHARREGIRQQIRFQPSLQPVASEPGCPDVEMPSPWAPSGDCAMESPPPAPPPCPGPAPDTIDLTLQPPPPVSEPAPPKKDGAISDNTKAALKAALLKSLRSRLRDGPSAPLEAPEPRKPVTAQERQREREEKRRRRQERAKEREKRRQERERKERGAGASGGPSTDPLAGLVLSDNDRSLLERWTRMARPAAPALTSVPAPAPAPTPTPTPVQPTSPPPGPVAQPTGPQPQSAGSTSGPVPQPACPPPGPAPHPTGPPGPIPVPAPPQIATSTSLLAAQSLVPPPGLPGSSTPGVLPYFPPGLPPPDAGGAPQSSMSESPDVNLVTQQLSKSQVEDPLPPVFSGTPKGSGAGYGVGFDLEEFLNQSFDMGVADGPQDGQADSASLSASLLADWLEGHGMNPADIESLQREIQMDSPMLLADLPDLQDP
# NAD(+) hydrolase SARM1 (Homo sapiens), sequence (Q6SZW1 whole entry, looked up): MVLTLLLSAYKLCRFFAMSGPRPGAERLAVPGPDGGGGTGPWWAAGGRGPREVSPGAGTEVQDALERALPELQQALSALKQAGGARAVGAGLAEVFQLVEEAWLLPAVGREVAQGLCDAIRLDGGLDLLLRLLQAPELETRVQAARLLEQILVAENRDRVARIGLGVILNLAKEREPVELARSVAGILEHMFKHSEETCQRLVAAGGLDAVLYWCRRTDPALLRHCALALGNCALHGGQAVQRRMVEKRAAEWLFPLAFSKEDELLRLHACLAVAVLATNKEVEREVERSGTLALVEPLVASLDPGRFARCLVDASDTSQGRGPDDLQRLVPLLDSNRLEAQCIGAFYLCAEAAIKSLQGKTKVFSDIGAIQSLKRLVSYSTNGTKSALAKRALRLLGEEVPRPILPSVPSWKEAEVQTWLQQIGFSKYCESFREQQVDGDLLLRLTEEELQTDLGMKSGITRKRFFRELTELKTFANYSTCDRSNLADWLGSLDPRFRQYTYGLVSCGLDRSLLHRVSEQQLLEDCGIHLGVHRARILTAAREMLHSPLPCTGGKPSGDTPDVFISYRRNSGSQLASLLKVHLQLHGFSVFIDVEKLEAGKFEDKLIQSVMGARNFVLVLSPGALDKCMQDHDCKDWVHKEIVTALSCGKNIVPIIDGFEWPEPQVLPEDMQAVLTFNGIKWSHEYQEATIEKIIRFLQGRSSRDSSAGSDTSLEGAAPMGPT
structure (smiles),measurement,setting,value
COc1ccc2cc1Oc1ccc(cc1)C[C@H]1c3cc(c(OC)cc3CCN1C)Oc1c(OC)c(OC)cc3c1[C@H](C2)N(C)CC3,survival,[1],1.58 (inactive)
same,parasite load remaining,[2],84.6% (inactive)
same,viability,[2],98.6%
same,inhibition,[3],19.5% (inactive)
same,red/green cell ratio (normalised),[4],0.86 (inactive)
same,normalised cell number,[4]; [20],1.08
same,normalised cell number,[4]; [21],0.93
same,fold change,[5]; [22],0.882 (inactive) and 1.13 (inactive)
same,fold change,[5]; [23],1.24 and 1.19
same,cell count,[5]; [24],7200 and 3450
same,cell count,[5]; [25],8160 and 3060
same,luciferase signal,[6],68 AU (inactive)
COc1cc(O)c2c(c1)C(=O)c1cc(C)cc(O)c1C2=O,inhibition,[3],36.5% (active)
same,red/green cell ratio (normalised),[4],1 (inactive)
same,normalised cell number,[4]; [20],1
same,normalised cell number,[4]; [21],1.01
same,fold change,[5]; [22],0.975 (inactive)
same,fold change,[5]; [23],0.792
same,cell count,[5]; [24],9920
same,cell count,[5]; [25],10200
same,z-score,[7]; [26],-0.364 (inactive)
same,z-score,[7]; [27],0.659
same,luciferase signal,[6],212 AU (inactive)
O=C(/C=C/c1ccc(O)c(O)c1)OCCc1ccccc1,period change,[8],0.335 h (inactive)
same,inhibition,[3],14% (inactive)
same,red/green cell ratio (normalised),[4],0.72 (inactive)
same,normalised cell number,[4]; [20],1.3
same,normalised cell number,[4]; [21],0.94
same,fold change,[5]; [22],1.03 (inactive) and 1.01 (inactive) and 1.12 (inactive)
same,outcome,[9],inactive
same,luciferase signal,[6],56 AU (inactive)
same,z-score,[10],-1.37 (inactive) and -0.615 (inactive)
Cc1cc(O)c2c(c1)C(=O)c1cc(O)cc(O)c1C2=O,period change,[8],0.05 h (inactive)
same,inhibition,[3],2.17% (inactive)
same,red/green cell ratio (normalised),[4],1.05 (inactive)
same,normalised cell number,[4]; [20],1.08
same,normalised cell number,[4]; [21],1.13
same,fold change,[5]; [22],1.01 (inactive) and 0.837 (inactive)
same,fold change,[5]; [23],1.12 and 1.08
same,cell count,[5]; [24],8200 and 6790
same,cell count,[5]; [25],8110
same,outcome,[9],inactive
same,z-score,[7]; [26],-0.41 (inactive)
same,z-score,[7]; [27],0.119
same,z-score,[10],0.08 (inactive)
CCCc1nn(C)c2c(=O)[nH]c(-c3cc(S(=O)(=O)N4CCN(C)CC4)ccc3OCC)nc12,parasite load remaining,[2],94.8% (inactive) and 65.8% (inactive) and 48% (inactive)
same,viability,[2],89.3% and 101% and 108%
same,inhibition,[3],6.7% (inactive)
same,red/green cell ratio (normalised),[4],0.98 (inactive)
same,normalised cell number,[4]; [20],1.05
same,normalised cell number,[4]; [21],1.03
same,cell count,[5]; [24],10500 and 7310 and 9670
same,outcome,[9],inactive
same,z-score,[7]; [26],-0.38 (inactive) and -0.0288 (inactive) and 1.25 (inactive)
same,z-score,[7]; [27],-0.0156 and 0.388 and 1.37
same,remaining NAD,[11],10 nM (inactive)
same,luciferase signal,[6],60 AU (inactive)
same,z-score,[10],0.235 (inactive) and 0.33 (inactive)
CC(=O)N[C@@H](CC(=O)O)C(=O)N[C@@H](CCC(=O)O)C(=O)O (Ac-Asp-Glu-OH),inhibition,[12],12.9%
same,score,[13],1.12
same,rescue above control,[14],7.68
same,cytochrome c release ratio,[15],1.15
same,inhibition of aggregation,[16],1.96%
same,glutamate uptake change,[17],0%
same,inclusion score,[18],2
same,aggregation suppression score,[19],1.06
same,survival,[1],16.7 (inactive)
same,inhibition,[3],-7.58% (inactive)
same,red/green cell ratio (normalised),[4],0.86 (inactive)
same,normalised cell number,[4]; [20],1.17
same,normalised cell number,[4]; [21],1.01
same,fold change,[5]; [22],0.963 (inactive)
same,fold change,[5]; [23],0.542
same,cell count,[5]; [24],8810
same,cell count,[5]; [25],9150
same,z-score,[10],-0.67 (inactive)
O=c1c(O)c(-c2ccc(O)c(O)c2)oc2cc(O)ccc12,inhibition,[3],-3.55% (inactive)
same,red/green cell ratio (normalised),[4],1.02 (inactive)
same,normalised cell number,[4]; [20],1.04
same,normalised cell number,[4]; [21],1.06
same,fold change,[5]; [22],0.705 (inactive) and 0.857 (inactive)
same,fold change,[5]; [23],0.235 and 0.741
same,cell count,[5]; [24],4440 and 7100
same,cell count,[5]; [25],6300 and 8290
same,z-score,[7]; [26],-0.19 (inactive) and -0.5 (inactive)
same,z-score,[7]; [27],-0.897 and -0.252
same,luciferase signal,[6],56 AU (inactive)
same,z-score,[10],0.17 (inactive)
Nc1ccc(S(=O)(=O)Nc2ncccn2)cc1,inhibition,[12],-24.3%
same,score,[13],0.99
same,rescue above control,[14],-2.17
same,cytochrome c release ratio,[15],1.47
same,inhibition of aggregation,[16],53.9%
same,glutamate uptake change,[17],-2.67%
same,inclusion score,[18],2
same,aggregation suppression score,[19],0.995
same,survival,[1],31.2 (inactive)
same,inhibition,[3],5.23% (inactive)
same,red/green cell ratio (normalised),[4],1.41 (inactive)
same,normalised cell number,[4]; [20],0.84
same,normalised cell number,[4]; [21],1.19
same,z-score,[7]; [26],-0.222 (inactive) and 0.26 (inactive) and -0.566 (inactive)
same,z-score,[7]; [27],0.689 and 0.071 and -1.27
same,remaining NAD,[11],10 nM (inactive)
same,luciferase signal,[6],40 AU (inactive)
same,z-score,[10],-0.065 (inactive)
CCn1nc(C(=O)O)c(=O)c2cc3c(cc21)OCO3,inhibition,[12],20.5%
same,score,[13],0.7
same,rescue above control,[14],3.16
same,cytochrome c release ratio,[15],0.93
same,inhibition of aggregation,[16],18.2%
same,glutamate uptake change,[17],-5.25%
same,inclusion score,[18],2
same,aggregation suppression score,[19],0.697
same,period change,[8],0.04 h (inactive)
same,survival,[1],2.42 (inactive)
same,parasite load remaining,[2],87.3% (inactive) and 66.8% (inactive)
same,viability,[2],99.6% and 76.9% and 91.7%
same,inhibition,[3],6.67% (inactive)
same,red/green cell ratio (normalised),[4],1.25 (inactive)
same,normalised cell number,[4]; [20],1.11
same,normalised cell number,[4]; [21],1.38
same,fold change,[5]; [22],0.983 (inactive) and 0.931 (inactive) and 0.893 (inactive)
same,fold change,[5]; [23],1.81 and 0.999 and 1.16
same,cell count,[5]; [24],10100 and 8650 and 10900
same,cell count,[5]; [25],10300 and 9290 and 12200
same,outcome,[9],inactive
same,z-score,[7]; [26],-0.474 (inactive)
same,z-score,[7]; [27],-0.663
same,remaining NAD,[11],10 nM (inactive)
same,luciferase signal,[6],32 AU (inactive)
same,z-score,[10],0.215 (inactive)
COc1ccc(-c2coc3cc(O)ccc3c2=O)cc1,parasite load remaining,[2],260% (inactive)
same,viability,[2],88.5%
same,inhibition,[3],-6.94% (inactive)
same,red/green cell ratio (normalised),[4],0.93 (inactive)
same,normalised cell number,[4]; [20],1.23
same,normalised cell number,[4]; [21],1.14
same,fold change,[5]; [22],0.949 (inactive)
same,fold change,[5]; [23],0.624
same,cell count,[5]; [24],7740
same,cell count,[5]; [25],8150
same,z-score,[7]; [26],-0.217 (inactive)
same,z-score,[7]; [27],0.38
same,luciferase signal,[6],140 AU (inactive)
C[N+](C)(C)CCO,inhibition,[12],2.29%
same,score,[13],1.21
same,rescue above control,[14],0.45
same,cytochrome c release ratio,[15],1.11
same,inhibition of aggregation,[16],51.5%
same,glutamate uptake change,[17],11.9%
same,inclusion score,[18],2
same,aggregation suppression score,[19],1.39
same,period change,[8],-0.015 h (inactive)
same,parasite load remaining,[2],151% (inactive) and 49.7% (inactive)
same,viability,[2],89.2% and 117%
same,inhibition,[3],2.82% (inactive)
same,red/green cell ratio (normalised),[4],1.11 (inactive)
same,normalised cell number,[4]; [20],1.16
same,normalised cell number,[4]; [21],1.3
same,fold change,[5]; [22],1.01 (inactive) and 0.882 (inactive) and 0.829 (inactive)
same,fold change,[5]; [23],2.28 and 1.39 and 4.39
same,cell count,[5]; [24],9630 and 8510 and 11000
same,cell count,[5]; [25],9520 and 9640 and 13300
same,outcome,[9],inactive
same,z-score,[7]; [26],-0.228 (inactive)
same,z-score,[7]; [27],-0.171
same,remaining NAD,[11],10 nM (inactive)
same,luciferase signal,[6],200 AU (inactive)
same,z-score,[10],0.51 (inactive)
